A short description of assay [1]: qHTS assay to identify small molecule agonists of the estrogen receptor alpha (ER-alpha) signaling pathway in the presence of an antagonist - cell viability counter screen (AID 1259386).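 Note: series mostly up to about 92 µM; cells exposed to compounds for 22 h at 37 °C before the viability read; nearly all actives have a fitted effect of over 30% in size.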 A digest of the protocol: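 Fluorescent CellTiter-Fluor viability signal from VM7Luc4E2 cells, with the reagent added during the final hour of a 22hr compound exposure at 37C in the presence of 10.0nM ICI-182,780.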

For assay [2], the target named is Progesterone receptor (Homo sapiens) (UniProt P06401). As to the kind of experiment: qHTS assay to identify small molecule agonists of the progesterone receptor (PR) signaling pathway (AID 1346784; calls by dose curve; note: nearly all actives have a fitted effect of over 30% in size). A digest of the protocol: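 PR-UAS-bla HEK 293T cells carrying a UAS-driven beta-lactamase reporter were seeded in medium with 2% charcoal-stripped FBS, preincubated 6 hr at 37C, then exposed to compounds in DMSO for 16 hr; agonism was read by LiveBLAzer B/G FRET fluorescence.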
(qHTS replaces the single test concentration by a dilution series.)

Assay [3] shares this target. As to the kind of experiment: qHTS assay to identify small molecule antagonists of the progesterone receptor (PR) signaling pathway (AID 1346795; active = well fitted inhibition curve with a large enough effect in the signal ratio in the repeat runs, not every such curve was filed as active; the % refers to the signal ratio). In outline: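 PR-UAS-bla HEK293T cells carrying a UAS-driven beta-lactamase reporter were plated in medium with 2% charcoal-stripped FBS and rested 6 hr at 37C. Compounds were added with 1 nM R5020 (final) for 16 hr, then FRET substrate loaded 2 hr at room temperature.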

Assay [4] can be described thus: qHTS assay to identify small molecule antagonists of the progesterone receptor (PR) signaling pathway - cell viability counter screen (AID 1346798). Note: nearly all actives have a fitted effect of over 50% in size. Note: potency is the fitted concentration of half-maximal effect. In outline:
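PR-UAS-bla HEK293T cells in medium with 2% charcoal-stripped FBS were treated with compounds plus R5020 for 16 hr at 37C. Cell viability was then read by CellTiter-Glo luminescence after 30 min at room temperature in the same wells.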

Assay [5] can be described thus: qHTS assay to identify small molecule agonists of the progesterone receptor (PR) signaling pathway - cell viability counter screen (AID 1346799; calls by dose curve; note: nearly all actives have a fitted effect of over 45% in size). In outline:
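PR-UAS-bla HEK293T cells, 3,000 per well in medium with 2% charcoal-stripped FBS, were preincubated 6 hr at 37C, then exposed to compounds for 16 hr; viability was read as CellTiter-Glo luminescence after 30 min at room temperature.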

A short description of assay [6]: qHTS assay to identify small molecule antagonists of the TGF-beta/Smad signaling pathway - cell viability counter screen (AID 1346824). Note: nearly all actives have a fitted effect of over 50% in size. In outline: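 SBE-bla HEK 293T cells, incubated overnight, then compound plus 0.25 ng/mL TGF-beta1 (stock added) for 5 hr at 37 C. Viability was read in the same wells by CellTiter-Glo luminescence after 30 min at room temperature.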

A short description of assay [7]: qHTS assay to identify small molecule agonists of the TGF-beta/Smad signaling pathway (AID 1346859; active = well fitted activation curve with a large enough effect in the signal ratio in the repeat runs, not every such curve was filed as active; the % refers to the signal ratio; note: series mostly up to about 77 µM). In outline:
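HEK 293T cells stably carrying a beta-lactamase reporter driven by the Smad binding element were seeded overnight, exposed to DMSO-dissolved compounds for 5 hr at 37 C, 5% CO2, then loaded with FRET substrate for 2 hr at room temperature.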

In assay [8] the target is Thyrotropin-releasing hormone receptor (Homo sapiens) (UniProt P34981). Nature of the assay: qHTS assay to identify small molecule antagonists of the thyrotropin-releasing hormone receptor (TRHR) signaling pathway (AID 1346877; active = well fitted inhibition curve with a large enough effect in the repeat runs, not every such curve was filed as active; note: series mostly up to about 51 µM). A digest of the protocol:
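In this cell-based calcium flux format, HEK293 cells expressing TRHR received test compound for 5 min before the agonist TRH (1 nM final). Dye loading lasted 2 h at 37 °C.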

Assay [9] shares this target. As to the kind of experiment: qHTS assay to identify small molecule agonists of the thyrotropin-releasing hormone receptor (TRHR) signaling pathway (AID 1346891; calls by dose curve; note: series mostly up to about 58 µM). In outline: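 TRHR-expressing HEK293 cells were plated 18 h at 37 °C/5% CO2, loaded with calcium dye 2 h at 37 °C, then given compound in DMSO; fluorescence was read kinetically for 3 min at 1 s intervals.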

The nature of assay [10]: Caspase-3/7 induction in HepG2 cells by small molecules, qHTS assay (AID 1346978). Note: nearly all actives have a fitted effect of over 15% in size. In outline:
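Wild-type HepG2 cells, 2,000/well, settled 5 hr at 37 C and 5% CO2, then compound-treated for 17 hr; caspase-3/7 activity read by luminescent Caspase-Glo 3/7 after 30 min at room temperature.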

Assay [11] is described as follows: Caspase-3/7 induction in CHO-K1 cells by small molecules, qHTS cell viability counter screen (AID 1346979). Note: nearly all actives have a fitted effect of over 35% in size. In outline: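 Wild-type CHO-K1 cells were seeded at 1,500 per well, rested 5hr at 37 C, then exposed to compounds in DMSO. After 16hr, CellTiter-Fluor reagent was added and fluorescence read 1hr later as the viability measure.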
Assay [12] in a line: Caspase-3/7 induction in CHO-K1 cells by small molecules, qHTS assay (AID 1346980). Note: nearly all actives have a fitted effect of over 15% in size. In outline:
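Wild-type CHO-K1 cells exposed to compounds for 17hr at 37 C, 5% CO2. Caspase-3/7 activity then measured by Caspase-Glo 3/7 luminescence after 30min at room temperature.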

The nature of assay [13]: Caspase-3/7 induction in HepG2 cells by small molecules, qHTS cell viability counter screen (AID 1346981). Note: series mostly up to about 92 µM; nearly all actives have a fitted effect of over 30% in size. In outline:
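Counter screen for cytotoxicity: HepG2 exposed 16 hr to compounds, then CellTiter-Fluor viability signal (fluorescence, 1 hr reagent incubation).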

Assay [14] addresses Nuclear receptor subfamily 1 group I member 2 (Homo sapiens) (UniProt O75469). As to the kind of experiment: Human pregnane X receptor (PXR) small molecule agonists, qHTS assay (AID 1346982). Note: nearly all actives have a fitted effect of over 35% in size. Note: potency is the fitted concentration of half-maximal effect. In outline:
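Luminescence (ONE-Glo, 30 min RT) after 24 hr compound exposure of PXR-Luc HepG2 cells; cells rested 5 hr post-plating in 5% charcoal-stripped FBS medium.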

The target of assay [15] is Nuclear receptor subfamily 1 group I member 2 (Rattus norvegicus) (UniProt Q9R1A7). Nature of the assay: Rat pregnane X receptor (rPXR) activation by small molecules, qHTS assay (AID 1346983). Note: nearly all actives have a fitted effect of over 20% in size. To be noted: rPXR luciferase reporter cells, One-Glo luminescence, 24 h; stronger effect = higher value. In outline:
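Cell-based rPXR activation assay: rPXR cells, 2,000 per well, rested 5hr at 37 C, then exposed to compounds in DMSO for 24 hr at 37 C. Luciferase activity read by One-Glo luminescence after 30 min at room temperature.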

Assay [16] concerns the target Nuclear receptor subfamily 1 group I member 2 (Homo sapiens) (UniProt O75469). As to the kind of experiment: CYP3A4 induction through human pregnane X receptor (PXR) by small molecules, qHTS assay (AID 1346984). Note: nearly all actives have a fitted effect of over 40% in size. Note: potency is the fitted concentration of half-maximal effect. A digest of the protocol:
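DPX-2 reporter cells; 24h cpd, 37C; Luciferin-IPA 3uM final x3h; One-Glo 30 min RT; lumi read.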

Assay [17] shares this target. Nature of the assay: Human pregnane X receptor (PXR) activation by small molecules, qHTS assay (AID 1346985). Note: nearly all actives have a fitted effect of over 40% in size. Note: potency is the fitted concentration of half-maximal effect. In outline: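 DPX-2 cells (HepG2 co-transfected with a PXR response element and a CYP3A4-promoter luciferase construct) were seeded at 2,000 per well, rested 5 hr at 37C, then exposed to DMSO-dissolved compounds for 24 hr. Activation was read as luciferase luminescence.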

For assay [18], the target named is Acetylcholinesterase (Homo sapiens) (UniProt P22303). Nature of the assay: Acetylcholinesterase (AChE) small molecule antagonists: colormetric cell-based qHTS assay (AID 1347395; calls by dose curve; note: nearly all actives have a fitted effect of over 30% in size; note: potency is the fitted concentration of half-maximal effect). In outline: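 SH-SY5Y cells, plated overnight at 37 C, were exposed to compounds for 30 min at 37 C and 5% CO2. Acetylthiocholine plus DTNB was then added, and thiocholine from endogenous AChE was quantified colorimetrically after 90 min at 37 C.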

The nature of assay [19]: qHTS assay to identify small molecule agonists of the TGF-beta/Smad signaling pathway - cell viability counter screen (AID 1346829). Note: top concentration of the series differs between compounds; nearly all actives have a fitted effect of over 45% in size. A digest of the protocol: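 HEK 293T SBE-bla line, 5 hr compound exposure at 37 C, multiplexed CellTiter-Glo viability read by luminescence.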
The nature of assay [20]: Human pregnane X receptor (PXR) small molecule agonists, qHTS cell viability counter screen (AID 1346977). Note: nearly all actives have a fitted effect of over 50% in size. In outline:
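PXR-Luc HepG2 cells in medium with 5% charcoal-stripped FBS were pre-incubated 5hr, then exposed to compounds for 24hr at 37C. Viability was read in the same wells by CellTiter-Fluor fluorescence, reagent added after 23hr with a 1hr incubation.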

A number with no mark means an inactive call. Results filed as inconclusive are left out. Active and inactive are the calls of the source. Unless noted, calls come from the whole dose curve; as a rule, active = well fitted curve in the direction sought with a large enough effect in the repeat runs; inconclusive = weak or mixed curves; inactive = no such curve, though single readings can be large; an effect the other way counts as inactive or inconclusive.
% is set by controls: 0 for no effect and ±100 for the full control effect.

Chain of Thyrotropin-releasing hormone receptor (Homo sapiens) (P34981 whole entry, looked up): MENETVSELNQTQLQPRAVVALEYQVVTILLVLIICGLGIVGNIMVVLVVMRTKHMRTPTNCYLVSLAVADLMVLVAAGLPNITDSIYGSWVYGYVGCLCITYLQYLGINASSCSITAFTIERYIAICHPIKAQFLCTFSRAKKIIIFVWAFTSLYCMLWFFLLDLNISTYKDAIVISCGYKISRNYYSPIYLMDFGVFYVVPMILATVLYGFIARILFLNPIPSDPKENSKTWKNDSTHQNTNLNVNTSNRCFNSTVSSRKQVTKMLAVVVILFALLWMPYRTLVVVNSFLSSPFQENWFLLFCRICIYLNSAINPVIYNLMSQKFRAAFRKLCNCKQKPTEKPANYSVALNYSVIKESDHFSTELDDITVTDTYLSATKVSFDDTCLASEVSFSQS
Chain of Nuclear receptor subfamily 1 group I member 2 (Homo sapiens) (O75469 whole entry, looked up): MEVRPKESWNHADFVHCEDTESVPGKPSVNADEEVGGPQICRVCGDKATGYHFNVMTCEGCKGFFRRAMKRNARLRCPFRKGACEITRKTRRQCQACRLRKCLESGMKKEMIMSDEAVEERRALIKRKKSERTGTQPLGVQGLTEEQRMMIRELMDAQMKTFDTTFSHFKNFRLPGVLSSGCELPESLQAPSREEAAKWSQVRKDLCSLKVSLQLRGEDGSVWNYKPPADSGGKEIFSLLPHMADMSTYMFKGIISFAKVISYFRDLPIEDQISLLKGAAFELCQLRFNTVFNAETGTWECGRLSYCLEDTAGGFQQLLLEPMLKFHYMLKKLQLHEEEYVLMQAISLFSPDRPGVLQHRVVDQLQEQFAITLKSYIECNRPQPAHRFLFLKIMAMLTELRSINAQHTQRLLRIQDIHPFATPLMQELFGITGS
Chain of Acetylcholinesterase (Homo sapiens) (P22303 whole entry, looked up): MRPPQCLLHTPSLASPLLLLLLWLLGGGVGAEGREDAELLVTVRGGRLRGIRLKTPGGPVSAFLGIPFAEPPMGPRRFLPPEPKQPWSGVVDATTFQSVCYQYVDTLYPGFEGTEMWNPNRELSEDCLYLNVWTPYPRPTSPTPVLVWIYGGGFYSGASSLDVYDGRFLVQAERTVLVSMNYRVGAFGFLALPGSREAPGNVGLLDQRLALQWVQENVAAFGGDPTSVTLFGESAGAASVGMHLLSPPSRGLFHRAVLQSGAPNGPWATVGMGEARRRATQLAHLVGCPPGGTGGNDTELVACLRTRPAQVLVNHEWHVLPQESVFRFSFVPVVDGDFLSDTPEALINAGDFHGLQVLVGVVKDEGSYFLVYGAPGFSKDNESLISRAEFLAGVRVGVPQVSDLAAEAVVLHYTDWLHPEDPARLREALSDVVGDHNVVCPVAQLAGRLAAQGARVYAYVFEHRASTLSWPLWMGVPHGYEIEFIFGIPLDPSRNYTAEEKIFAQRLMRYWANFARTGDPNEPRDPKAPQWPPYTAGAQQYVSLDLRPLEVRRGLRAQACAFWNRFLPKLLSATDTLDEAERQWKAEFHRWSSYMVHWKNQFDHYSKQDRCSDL
Chain of Progesterone receptor (Homo sapiens) (P06401 whole entry, looked up): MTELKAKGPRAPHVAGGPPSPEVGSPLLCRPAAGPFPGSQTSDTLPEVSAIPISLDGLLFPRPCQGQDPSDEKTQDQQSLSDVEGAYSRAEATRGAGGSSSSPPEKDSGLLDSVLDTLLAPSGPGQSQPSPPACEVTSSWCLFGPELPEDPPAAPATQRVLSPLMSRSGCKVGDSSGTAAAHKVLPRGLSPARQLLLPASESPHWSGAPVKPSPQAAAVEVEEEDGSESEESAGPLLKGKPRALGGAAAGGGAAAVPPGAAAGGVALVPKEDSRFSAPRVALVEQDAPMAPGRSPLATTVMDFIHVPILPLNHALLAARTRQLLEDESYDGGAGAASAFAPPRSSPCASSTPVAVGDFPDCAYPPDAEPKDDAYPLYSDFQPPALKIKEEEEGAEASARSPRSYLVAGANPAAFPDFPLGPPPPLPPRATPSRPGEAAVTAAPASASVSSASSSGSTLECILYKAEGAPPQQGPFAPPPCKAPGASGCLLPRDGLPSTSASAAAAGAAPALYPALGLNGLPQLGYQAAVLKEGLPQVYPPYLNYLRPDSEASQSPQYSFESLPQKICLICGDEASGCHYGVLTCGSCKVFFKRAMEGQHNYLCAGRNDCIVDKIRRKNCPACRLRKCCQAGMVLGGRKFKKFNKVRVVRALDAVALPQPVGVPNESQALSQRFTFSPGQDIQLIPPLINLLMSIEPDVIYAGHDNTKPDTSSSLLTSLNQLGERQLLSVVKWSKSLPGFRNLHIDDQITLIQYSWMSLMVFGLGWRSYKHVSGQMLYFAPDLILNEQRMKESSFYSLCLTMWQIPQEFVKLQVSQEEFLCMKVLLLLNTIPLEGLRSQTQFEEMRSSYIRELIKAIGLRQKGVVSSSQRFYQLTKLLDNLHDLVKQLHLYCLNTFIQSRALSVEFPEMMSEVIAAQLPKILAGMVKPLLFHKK
Chain of Nuclear receptor subfamily 1 group I member 2 (Rattus norvegicus) (Q9R1A7 whole entry, looked up): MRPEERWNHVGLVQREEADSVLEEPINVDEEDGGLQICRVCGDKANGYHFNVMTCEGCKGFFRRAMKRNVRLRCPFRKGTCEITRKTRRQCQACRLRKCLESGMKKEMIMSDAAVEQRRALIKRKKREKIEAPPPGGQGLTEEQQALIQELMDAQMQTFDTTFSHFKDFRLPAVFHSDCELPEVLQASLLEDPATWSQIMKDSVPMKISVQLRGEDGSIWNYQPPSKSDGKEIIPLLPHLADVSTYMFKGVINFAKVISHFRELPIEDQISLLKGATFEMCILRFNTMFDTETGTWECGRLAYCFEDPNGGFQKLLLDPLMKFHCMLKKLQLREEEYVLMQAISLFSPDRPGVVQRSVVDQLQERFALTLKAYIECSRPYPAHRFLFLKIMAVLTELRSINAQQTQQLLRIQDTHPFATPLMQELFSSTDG

Regarding `C=C1CC[C@@]2(O)[C@H]3Cc4ccc(O)c5c4[C@@]2(CCN3CC2CC2)[C@H]1O5`, the Potency entry in assay [1], in [2], in assay [3], in [5], in assay [8] and in assay [11] was “inactive” each time. Further, the Potency entry in [13], in assay [14], in assay [16], in [17] and in assay [18] was “inactive” throughout. In addition, in assay [4], the Potency is 2.98 µM (active). Also, the compound was classed as inactive in assay [6], in assay [7], in [9], in assay [10] and in assay [12]. Besides, the max activation in assay [15] is 0.729%.
For the compound `ClCOCCl`, the Potency result in assay [1], in [2], in assay [3], in [4], in assay [5] and in [19] was “inactive” throughout. The Potency entry in assay [20], in assay [11] and in assay [18] was “inactive” in each case. The result in assay [6], in assay [7] and in assay [10] was inactive.
Turning to `CS(=O)(=O)c1ccc(C(=O)C2C(=O)CCCC2=O)c(Cl)c1COCC(F)(F)F`, the Potency entry in assay [1], in assay [2], in [3], in assay [4], in assay [5] and in [19] was “inactive” each time. Further, the Potency result in assay [8], in [11], in assay [13] and in assay [14] was “inactive” each time. In addition, the compound was called inactive in [6], in assay [7], in assay [9], in assay [10] and in assay [12]. Moreover, the Potency in assay [18] was 28.3 µM (active).
As for `c1cncc([C@@H]2CCCCN2)c1`, the Potency result in assay [1], in assay [2], in assay [3], in assay [4], in assay [5] and in [8] was “inactive” in each case. Moreover, the Potency entry in [20] and in assay [18] was “inactive” in each case. Also, the call in [6], in [7], in assay [9] and in assay [10] was inactive. Further, the Potency in [14] is 21.7 µM (active).
On to `CC1=C2[C@H]3OC(=O)[C@@H](C)[C@@H]3CC[C@@]2(C)C=CC1=O`, for which the Potency result in assay [1], in assay [2], in [3], in assay [4], in assay [5] and in assay [8] was “inactive” each time. Besides, the Potency entry in [20], in assay [11], in assay [13] and in assay [18] was “inactive” in each case. In addition, the compound was classed as inactive in [6], in assay [7], in [9], in assay [10] and in assay [12]. Further, the Potency in assay [14] is 7.5 µM (active); in assay [16] it was 11.2 µM (active); in assay [17], 2.82 µM (active). Also, the max activation in [15] is 8.61%.
With `COc1cccc(C=O)c1`, the Potency result in assay [1], in [2], in [3], in [4], in [5] and in assay [19] was “inactive” each time. Further, the Potency entry in assay [8], in assay [11], in [13] and in assay [18] was “inactive” in each case. Further, the compound was classed as inactive in [6], in [7], in [9], in assay [10] and in assay [12].
As for `CCOP(=S)(OCC)SCCl`, the Potency result in assay [1], in assay [2], in [3], in [4], in assay [5] and in assay [8] was “inactive” throughout. The Potency result in assay [20] and in [18] was “inactive” each time. Also, the compound was called inactive in assay [6], in assay [7], in assay [9], in [10] and in [12].
Turning to `CN(C)C1CCCCC1`, the Potency entry in assay [1], in [2], in assay [3], in [4], in [5] and in assay [19] was “inactive” in each case. In addition, the Potency result in [8], in assay [11], in assay [13] and in assay [18] was “inactive” in each case. For the same compound, the call in assay [6], in assay [7], in assay [9], in assay [10] and in assay [12] was inactive.
Turning to `CCOC(=O)C(Cl)Cc1cc(-n2nc(C)n(C(F)F)c2=O)c(F)cc1Cl` (centres undefined), the Potency result in assay [1], in assay [2], in [3], in assay [4], in assay [5] and in [19] was “inactive” each time. In addition, the Potency entry in assay [8] and in assay [13] was “inactive” each time. The compound was called inactive in assay [6], in assay [7], in assay [9], in assay [10] and in assay [12].

For the origin of these results see PubChem BioAssay (Tox21).
